Data on 28 compounds can be found in the supplement of paper PMC13380429.

In assay [1] the test system is Vero E6 infected with SARS-CoV-2. The assay can be described thus: morphology score (similarity to uninfected cells); higher = more like uninfected cells. To be noted: 24 h.
Assay [2] shares this test system. The assay can be described thus: SARS-CoV-2 infection rate relative to infected DMSO; higher = more infection, active = 60 or less. To be noted: 24 h.

SMILES strings stand for the structures.

Regarding `CC(=O)Nc1ccc(C(=O)NC(C)(C)C)cc1` (10 µM), in assay [1], the morphology score worked out at 0.0601. The SARS-CoV-2 infection rate in assay [2] is 106% (inactive).
In the case of `Nc1nc2c(ncn2COC(CO)CO)c(=O)[nH]1` [ganciclovir] (10 µM), the morphology score in assay [1] was 0.108. The SARS-CoV-2 infection rate in assay [2] is 97% (inactive).
On to `c1ccc(N2CCN(Cc3nc4ccccc4[nH]3)CC2)nc1` (10 µM), for which the morphology score in assay [1] is 0.136. Also, the SARS-CoV-2 infection rate in assay [2] is 104% (inactive).
Take `COc1ccc(NC(=O)c2ccc(C(=N)N(C)C)cc2)c(C(=O)Nc2ccc(Cl)cn2)c1` [betrixaban] (10 µM): in assay [1], the morphology score stood at 0.0893. Moreover, in assay [2], the SARS-CoV-2 infection rate was 91% (inactive).
`Nc1cccc(-c2cc3c(Oc4cccc(O)c4)ncnc3[nH]2)c1` (0.833333 µM): the morphology score in assay [1] worked out at 0.0833. Further, the SARS-CoV-2 infection rate in assay [2] is 104% (inactive).
For `COc1cc2c(cc1OCCCN1CCCC1)N=C(N)C21CCC1` (10 µM), in that order: 0.0229 and 106% (inactive).
In assay [1], `CNC(=O)[C@H]1O[C@@H](n2cnc3c(NCc4cccc(I)c4)ncnc32)[C@H](O)[C@@H]1O` (10 µM) showed a morphology score of 0.156. In addition, in assay [2], the SARS-CoV-2 infection rate is 100% (inactive).
The like results for `CCC(CC)(NC(=O)C(C)C)C(=O)N[C@@H](CCCNC(=N)N)C(=O)NC1(C(=O)NC(c2ccc(F)cc2)c2ccc(F)cc2)CCCC1` (10 µM) were, in that order, -0.044 and 116% (inactive).
For `CC(=O)OCC(=O)[C@@]1(O)CC[C@H]2[C@@H]3CCC4=CC(=O)C=C[C@]4(C)[C@@]3(F)[C@@H](O)C[C@@]21C` [isoflupredone-acetate] (10 µM), in that order: 0.155 and 98% (inactive).
In the case of `COc1cc2nc(C3CC3)nc(N3CCN(c4ccccc4OC)CC3)c2cc1OC` (0.833333 µM), the morphology score in assay [1] came to 0.157. Moreover, the SARS-CoV-2 infection rate in assay [2] was 99% (inactive).
Compound `COC(=O)[C@H](Cc1ccccc1)NC(=O)[C@@H](N)CC(=O)O` [aspartame] (10 µM) had a morphology score in assay [1] of 0.172. In assay [2], the SARS-CoV-2 infection rate is 106% (inactive).
In assay [1], `O=C(O)CC[C@H]1CC[C@@](c2cc(F)ccc2F)(S(=O)(=O)c2ccc(Cl)cc2)CC1` (10 µM) gave a morphology score of 0.0148. For the same compound, the SARS-CoV-2 infection rate in assay [2] is 110% (inactive).
In assay [1], `O=C(Nc1cccnn1)N1CCC(=Cc2cccc(Oc3ccc(C(F)(F)F)cn3)c2)CC1` (10 µM) showed a morphology score of 0.00817. In addition, the SARS-CoV-2 infection rate in assay [2] is 104% (inactive).
Regarding `C=CCn1c(=O)c2cnc(Nc3ccc(N4CCN(C)CC4)cc3)nc2n1-c1cccc(C(C)(C)O)n1` (10 µM), the morphology score in assay [1] was -0.0169. In assay [2], the SARS-CoV-2 infection rate was 96% (inactive).
With `COC(=O)N[C@H](C(=O)N[C@@H](Cc1ccccc1)[C@@H](O)CN(Cc1ccc(-c2ccccn2)cc1)NC(=O)[C@@H](NC(=O)OC)C(C)(C)C)C(C)(C)C` [atazanavir] (10 µM), the morphology score in assay [1] amounted to 0.129. In assay [2], the SARS-CoV-2 infection rate is 112% (inactive).
`O=C(Nc1cc(C(F)(F)F)cc(C(F)(F)F)c1)c1cc(Cl)ccc1O` [IKK-2-inhibitor-V] (10 µM) had a morphology score in assay [1] of -0.2. Also, the SARS-CoV-2 infection rate in assay [2] was 104% (inactive).
`CC(C)(C#N)c1cc(Cn2cncn2)cc(C(C)(C)C#N)c1` [anastrozole] (10 µM): the morphology score in assay [1] is -0.0389. Further, the SARS-CoV-2 infection rate in assay [2] was 109% (inactive).
With `C[C@H](NC(=O)Cc1cc(F)cc(F)c1)C(=O)N[C@@H]1C(=O)N(C)c2ccccc2-c2ccccc21` (10 µM), the morphology score in assay [1] amounted to 0.18. In addition, the SARS-CoV-2 infection rate in assay [2] is 119% (inactive).
With `CCOC(=O)c1c(CSc2ccccc2)n(C)c2cc(Br)c(O)c(CN(C)C)c12` [arbidol] (10 µM), the morphology score in assay [1] worked out at 0.126. The SARS-CoV-2 infection rate in assay [2] was 87.5% (inactive).
`O=C(O)c1cc(O)c2ccc(Cl)cc2n1` [7-chlorokynurenic-acid] (10 µM) returned a morphology score in assay [1] of 0.0315. Further, in assay [2], the SARS-CoV-2 infection rate is 110% (inactive).
For `CC(=O)Nc1ccc(OC[C@](C)(O)C(=O)Nc2ccc([N+](=O)[O-])c(C(F)(F)F)c2)cc1` [andarine] (10 µM), in that order: -0.0126 and 116% (inactive).
In turn, `O=C(O)CCCCC(CCSCc1ccccc1)SCc1ccccc1` (stereo unspecified) (10 µM) showed a morphology score in assay [1] of 0.195. Moreover, in assay [2], the SARS-CoV-2 infection rate was 104% (inactive).
In the case of `Cn1cc(C2=C(c3cn(C4CCN(Cc5ccccn5)CC4)c4ccccc34)C(=O)NC2=O)c2ccccc21` [enzastaurin] (10 µM), the morphology score in assay [1] was -0.0103. Further, in assay [2], the SARS-CoV-2 infection rate is 112% (inactive).
`NC1CCN(c2cccc(Cl)n2)CC1` (10 µM): the morphology score in assay [1] was -0.122. Also, the SARS-CoV-2 infection rate in assay [2] was 108% (inactive).
In assay [1], `Oc1c(I)cc(I)c(O)c1I` [riodoxol] (10 µM) yielded a morphology score of 0.0583. For the same compound, the SARS-CoV-2 infection rate in assay [2] is 107% (inactive).
For `C=CCN1CC[C@]23c4c5ccc(O)c4O[C@H]2C(=O)CC[C@@]3(O)[C@H]1C5` (10 µM), the morphology score in assay [1] was -0.209. Moreover, the SARS-CoV-2 infection rate in assay [2] was 114% (inactive).
In the case of `C[N+](C)(C)CC(O)CC(=O)[O-]` (stereo unspecified) [carnitine-(D/L)] (10 µM), the morphology score in assay [1] was -0.213. For the same compound, in assay [2], the SARS-CoV-2 infection rate was 117% (inactive).
For `NC(=O)c1nc(Nc2ccccc2)sc1NC(=O)C1CCCCC1` (0.833333 µM), the morphology score in assay [1] worked out at 0.0658. In addition, the SARS-CoV-2 infection rate in assay [2] was 100% (inactive).
